Hits are enriched below; roughly 21% of the tested compounds scored in any of these assays.
D3 ag: activates the human D3 dopamine receptor; D3R DiscoveRx beta-arrestin cells, luminescence, 90 min; AID 652048; max activation, %; 410,000 tested, 0.58% active; in the data active means max activation above about 30%; further: 0% is about no effect
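Cells at 1500/well, incubated overnight, then treated with pinned compounds (dopamine as control) for 90 min at 37 degrees C. DiscoveRx reagent added for 30 - 60 minutes at room temperature; luminescence read.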
ClpP mod: qHTS Assay for Activators of ClpP. Potency, µM (top dose mostly 57.5 µM), for inactives: at the top dose activity change, negative = active. AID 651965, 2013. 340,000 tested, 1.9% active. purified B. subtilis ClpP, FRET peptide cleavage, 20 min. ATP-dependent Clp protease proteolytic subunit (Bacillus subtilis (strain 168)), P80244; active means well fitted falling curve with a large enough effect; inconclusive means small, poorly fitted or top-dose-only effect; inactive means no such curve, though single readings can be large or run the other way; further: potency means the concentration at half of the fitted maximal effect; the source files actives as falling curves though it sought activators and does not explain the sign; nearly all actives have a fitted effect of over 65% in size
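FRET quenching reversal measured ClpP activation: 10 microg/mL B. subtilis ClpP at pH 8 with the FRET-FV decapeptide, read at 430 nm after 320 nm excitation. The 20-min minus 0-min signal was scaled between DMSO/no-enzyme wells and ADEP (5.8 microM final).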
DRD3 antagonist: D3 dopamine receptor (human) antagonism. P35462. D3R cells, DiscoveRx beta-arrestin luminescence, antagonist mode; active compounds read low. max response, negative = inhibition, %. 360,000 tested, 2.5% active. AID 652054; in the data active means max response below about -50%; inconclusive means no clear call, values can overlap the other calls; further: on the % scale 0 is the no-effect control and ±100 the full control effect
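Cells expressing the human receptor were seeded at 1500 cells/well, incubated overnight at 37 degrees C in 5% CO2, then exposed to library compounds with dopamine controls for 90 minutes at 37 degrees C before luminescent detection.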
TDP1 cell noCPT: qHTS for Inhibitors of human tyrosyl-DNA phosphodiesterase 1 (TDP1): qHTS in cells in absence of CPT; DT40 Tdp1-/- hTDP1 cells, no CPT, ATP luminescence, 48 h; Potency, µM (doses to about 46.2 µM), for inactives: top-dose activity change, negative = growth inhibition, usual class: inhibitors; 420,000 tested, 15% active; AID 686978, 2013; further: potency means the concentration at half of the fitted maximal effect; on the % scale 0 is the no-effect control and ±100 the full control effect; nearly all actives have a fitted effect of over 55% in size
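Chicken DT40 Tdp1-/- cells complemented with human TDP1, screened without camptothecin (DMSO vehicle only), 400 cells/well. Compounds pin-transferred, cells incubated at 37 °C for at least 48 hr. Growth read as ATP-dependent luminescence (CellTiter-Glo, 30 min at RT).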
IL-1B inflam inh: inflammasome signaling inhibition, IL-1 beta readout. THP-1 LPS/ATP IL-1B secretion, AlphaLISA, 16 h; active compounds read low. activity change, % at 57.5 µM. 360,000 tested, 4.7% active; in the data active means activity change below about -50%; inconclusive means mostly about -30% to -49%; further: on the % scale 0 is the no-effect control and ±100 the full control effect
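Secreted IL-1B measured by AlphaLISA bead assay after 16 h compound exposure of THP-1 cells; compounds (final up to 57.5 uM) added 1 h before LPS (250 ng/mL) and ATP (1.25 mM) stimulation; lower signal means less secretion.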
TDP1 cell CPT: DT40-hTDP1 cell growth loss with CPT | chicken DT40 Tdp1-/-;hTDP1 cells + 20 nM CPT, ATP luminescence, 48 h | Potency, µM (top dose mostly 46.2 µM), for the others: at the top dose activity change, negative = growth inhibition, actives largely listed as inhibitors | 420,000 tested, 12% active | AID 686979; further: potency means the concentration at half of the fitted maximal effect; on the % scale 0 is the no-effect control and ±100 the full control effect; nearly all actives have a fitted effect of over 55% in size
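Chicken DT40 Tdp1-/- cells complemented with human TDP1, 400 cells/well, exposed to compounds plus 20 nM camptothecin for at least 48 h at 37 C; viability read as ATP content by CellTiter-Glo luminescence.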
An asterisk follows results filed as active; [ ] = another dose, or the depositor's remark. Unless noted, the call rests on the fitted dose curve; in most records, active means well fitted inhibition curve with a large enough effect; inconclusive means small, poorly fitted or top-dose-only effect; inactive means flat fitted curve, though single readings scatter.

How did COCCCNc1nc2c(-c3cccc(Br)c3)nnn2c2ccccc12 do in these assays?
D3 ag: -5; ClpP mod: -2%; TDP1 cell noCPT: inconclusive; TDP1 cell CPT: inconclusive

What do the screens show for `O=C(CSc1n[nH]c(-c2ccncc2)n1)Nc1ccccc1Cl`?
D3 ag: 8; DRD3 antagonist: 2; TDP1 cell noCPT: -16%; IL-1B inflam inh: 34; TDP1 cell CPT: -2%

Results for CC1(C)C(=O)Nc2ccccc2N1C(=O)COC(=O)c1ccc([N+](=O)[O-])o1 ?
D3 ag: -26; ClpP mod: -3%; DRD3 antagonist: inconclusive; TDP1 cell noCPT: 3%; IL-1B inflam inh: -7; TDP1 cell CPT: inconclusive

What do the screens show for `Cn1c2ccc(F)cc2c2ncn(CCN3CCOCC3)c(=O)c21`?
D3 ag: 1; ClpP mod: inconclusive; DRD3 antagonist: 16; TDP1 cell noCPT: -25%; IL-1B inflam inh: 13; TDP1 cell CPT: 5%

What do the screens show for `O=C(CSc1ncn[nH]1)NNC(=O)c1ccccc1`?
D3 ag: 4; DRD3 antagonist: 4; TDP1 cell noCPT: -3%; IL-1B inflam inh: 5; TDP1 cell CPT: -25%

How did CNc1snc(C)c1C(=O)OCC(=O)c1ccc(Cl)cc1 do in these assays?
D3 ag: 4; ClpP mod: -3%; DRD3 antagonist: -9; TDP1 cell noCPT: 9.2µM*; IL-1B inflam inh: 16; TDP1 cell CPT: 13µM*

What do the screens show for `CN1/C(=C\C(=O)COC(=O)c2ccc(O)cc2)C(C)(C)c2ccccc21`?
D3 ag: 12; ClpP mod: -21%; DRD3 antagonist: 18; TDP1 cell noCPT: 16µM*; IL-1B inflam inh: 3; TDP1 cell CPT: 15µM*

Results for COc1ccc(C(C)NC(=O)CCc2ccccc2)cc1 (configuration not stated) ?
D3 ag: 1; ClpP mod: 1%; DRD3 antagonist: 16; TDP1 cell noCPT: 19%; IL-1B inflam inh: 9; TDP1 cell CPT: 10%

Results for COc1ccc2[nH]c3c(c2c1)CCN1C(=O)C(CC(=O)NCCCn2ccnc2)C[C@H](C(=O)N2CCOCC2)[C@@]31C (some centres not stated) ?
D3 ag: -1; ClpP mod: -4%; DRD3 antagonist: 21; TDP1 cell noCPT: -15%; IL-1B inflam inh: 45; TDP1 cell CPT: -1%

Results for COc1cccc(NC(=O)CSc2ncc3c(n2)-c2ccc(Cl)cc2N(C)S3(=O)=O)c1 ?
D3 ag: -12; ClpP mod: -11%; TDP1 cell noCPT: -30%; TDP1 cell CPT: -16%

How did Cc1ccc(C(=O)OCC(=O)N2CCC(C)CC2)cc1S(=O)(=O)N1CCOCC1 do in these assays?
D3 ag: -3; ClpP mod: -1%; DRD3 antagonist: -2; TDP1 cell noCPT: -29%; IL-1B inflam inh: 5; TDP1 cell CPT: -25%

Results for Cc1nc(C(=O)NCC(=O)c2ccccc2)c(C(F)(F)F)o1 ?
D3 ag: -12; DRD3 antagonist: -59*; TDP1 cell noCPT: -2%; IL-1B inflam inh: -5; TDP1 cell CPT: -10%

How did CC(=O)c1ccc(NC(=O)C2CCN(S(=O)(=O)c3ccc4c(c3)CCCN4C(=O)C3CCC3)CC2)cc1 do in these assays?
D3 ag: 1; ClpP mod: 1%; TDP1 cell noCPT: inconclusive; TDP1 cell CPT: 12µM*

How did CC(C)(C)[C@H]1C=C(C(=O)N2CCN(Cc3ccc4c(c3)OCO4)CC2)O[C@@H](OCCCCO)C1 do in these assays?
D3 ag: 10; ClpP mod: 1%; DRD3 antagonist: -18; TDP1 cell noCPT: -18%; IL-1B inflam inh: inconclusive; TDP1 cell CPT: inconclusive

What do the screens show for `Nc1nc2ccccc2cc1-c1cccs1`?
D3 ag: 4; ClpP mod: 4%; DRD3 antagonist: 4; TDP1 cell noCPT: 4%; IL-1B inflam inh: -14; TDP1 cell CPT: -5%

How did O=C(/C(=C/O)N=Nc1ccccc1)c1ccc(Cl)cc1 do in these assays?
D3 ag: 5; DRD3 antagonist: 11; TDP1 cell noCPT: inconclusive; IL-1B inflam inh: -102*; TDP1 cell CPT: inconclusive

Results for NNc1ccc([N+](=O)[O-])c2[nH][nH]c(=O)c12 ?
D3 ag: -7; ClpP mod: -4%; DRD3 antagonist: -21; TDP1 cell noCPT: 1%; IL-1B inflam inh: -30; TDP1 cell CPT: -6%

Results for CN(C(=O)c1cccc(NC(=O)Cc2ccc(NC(=O)C3CCCN(C(=O)C4CCCC4)C3)cc2)c1)C1CCCCC1 (configuration not stated) ?
D3 ag: 10; ClpP mod: 2%; DRD3 antagonist: 10; TDP1 cell noCPT: 16µM*; IL-1B inflam inh: 31; TDP1 cell CPT: inconclusive

Results for COc1ccc(S(=O)(=O)NCc2cccnc2)cc1NC(=O)c1ccccc1 ?
D3 ag: 6; DRD3 antagonist: 11; TDP1 cell noCPT: -18%; IL-1B inflam inh: 12; TDP1 cell CPT: -6%

How did COC(=O)C1=C(CS(=O)(=O)c2cc(Cl)ccc2OC)NC(=O)NC1c1ccccc1 (configuration not stated) do in these assays?
D3 ag: -7; ClpP mod: -7%; TDP1 cell noCPT: inconclusive; TDP1 cell CPT: -25%

What do the screens show for `CC(=O)c1ccc(OCCCC(=O)Nc2cc(S(=O)(=O)N(C)C)ccc2C)cc1`?
D3 ag: -15; ClpP mod: 1%; DRD3 antagonist: 3; TDP1 cell noCPT: -21%; IL-1B inflam inh: 10; TDP1 cell CPT: -12%

How did Cc1c(C(=O)NCc2cccc(Cl)c2)sc2nc3n(c(=O)c12)CCCC3 do in these assays?
D3 ag: 8; ClpP mod: -5%; TDP1 cell noCPT: inconclusive; TDP1 cell CPT: inconclusive

What do the screens show for `Cc1ccc2cc(C(c3nnnn3C3CCCC3)N(Cc3cccnc3)Cc3ccco3)c(=O)[nH]c2c1` (configuration not stated)?
D3 ag: 1; ClpP mod: -1%; DRD3 antagonist: 16; TDP1 cell noCPT: inconclusive; IL-1B inflam inh: inconclusive; TDP1 cell CPT: inconclusive

Results for COC(=O)c1ccc(NC(=S)NC2CCCCC2C)cc1 (configuration not stated) ?
D3 ag: -22; ClpP mod: 5%; DRD3 antagonist: -14; TDP1 cell noCPT: 26µM*; IL-1B inflam inh: -5; TDP1 cell CPT: 23µM*

Results for Cc1c(CCC(C)C)c(=O)n2c([nH]c3ccccc32)c1C#N ?
D3 ag: 6; ClpP mod: 3.2µM*; DRD3 antagonist: 10; TDP1 cell noCPT: 5.8µM*; IL-1B inflam inh: 19; TDP1 cell CPT: inconclusive

What do the screens show for `Cc1c(C(=O)OCc2ccccc2)[nH]c2c1C(=O)CC(c1ccc(C(C)(C)C)cc1)C2` (configuration not stated)?
D3 ag: -3; ClpP mod: -4%; TDP1 cell noCPT: 18µM*; TDP1 cell CPT: inconclusive
